# From PubChem BioAssay
# Activity calls are given as the source filed them.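 The calls were made as follows, unless noted: active = visually confirmed hit in the image check and inhibition above 20%; inconclusive = visually confirmed hit but inhibition not above 20%; inactive = no visual hit in the image check.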
# Assays:
# [1] = inhibitors of TNFa-induced NFkB p65 translocation, primary screen, imaging, HUVEC, MLSMR starter and 10KST1 sets (AID 438;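 active = inhibition above 20% together with a positive visual image hit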;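 also: compound added about 3h40 before a 20 min TNFalpha stimulation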;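 as to inhibition: signal is the nuclear over cytoplasmic p65 intensity ratio per well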); conditions: HUVEC TNFa-induced p65 nuclear translocation; cell count: measured here: nuclei count (cytotoxicity indicator), at 2.08 µM; inhibition: at 2 µM, stronger effect = higher value, 0% TNFa-plus-vehicle, 100% no-TNFa wells
# [2] = reduction of polyQ htt aggregates in cells – imaging, exon1htt(103Q)mCFP cells, high-content imaging, primary screen (AID 483;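 active = visual image review flags a hit and inhibition of aggregation exceeds 20%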;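 also: compound exposure lasted 3 days before fixation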;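 as to nuclei count: percent of the per-plate median nuclei count of sample wells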); conditions: exon1htt(103Q)mCFP cell line, aggregate imaging, at 2 µM; inhibition of aggregation: stronger effect = higher value; nuclei count: measured here: cell count, toxicity
# [3] = endothelial E-selectin expression blockers – imaging, HUVEC, immunofluorescence, MLSMR starter and 10KST1 sets, primary screen (AID 487); conditions: HUVEC TNFalpha-induced E-selectin immunofluorescence imaging, at 2 µM; inhibition: stronger effect = higher value; nuclei count: measured here: cell number, toxicity;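 as to inhibition: signal is fraction of cell area covered by stained E-selectin grains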;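 as to nuclei count: 100% = median nuclei count of all wells on the same plate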
# [4] = biological target: Voltage-gated potassium channel subunit beta-2 (Rattus norvegicus) (UniProt P62483); test: inhibitors of rat Kvbeta2 reductase activity – biochemical, NADPH fluorescence, primary screen (AID 622;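 active = fluorescence slope higher than the sample average by over 3 SD, cut at about -0.22 in these data, passing the limit was not always enough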;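 also: slope of raw intensity against log time taken from 70 to 1610 s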); conditions: recombinant KvBeta, 4-cyanobenzaldehyde reduction, at 10 µM, stronger effect = higher value
# Voltage-gated potassium channel subunit beta-2 (Rattus norvegicus), sequence (P62483 whole entry, looked up): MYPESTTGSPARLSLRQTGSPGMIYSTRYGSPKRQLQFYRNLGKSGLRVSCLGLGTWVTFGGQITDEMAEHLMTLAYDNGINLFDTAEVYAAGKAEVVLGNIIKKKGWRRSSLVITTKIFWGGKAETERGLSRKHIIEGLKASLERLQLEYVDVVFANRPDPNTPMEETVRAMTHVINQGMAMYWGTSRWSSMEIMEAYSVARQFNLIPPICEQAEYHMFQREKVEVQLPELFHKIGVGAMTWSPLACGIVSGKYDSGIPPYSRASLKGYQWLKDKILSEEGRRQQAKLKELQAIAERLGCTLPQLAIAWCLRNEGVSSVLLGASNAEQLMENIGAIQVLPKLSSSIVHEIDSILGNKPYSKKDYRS
# [5] = biological target: Voltage-gated potassium channel subunit beta-2 (Rattus norvegicus) (UniProt P62483); test: enhancers of rat Kvbeta2 NADPH turnover – biochemical, NADPH fluorescence, primary screen (AID 623;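 active = NADPH fluorescence slope more negative than the mean of all samples by about 3 SD, 99.7% confidence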;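 also: fluorescence intensity change per second fitted from 20 to 320 s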); conditions: Recombinant KvBeta, NADPH fluorescence decrease slope, 10 min; at 10 µM; stronger effect = lower value
# [6] = biological target: Alpha-2C adrenergic receptor (Homo sapiens) (UniProt P18825); test: compounds altering alpha2C-coupled GIRK flux – cell-based, HEK293 alpha2C/GIRK1/2, thallium flux, primary screen (AID 624;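 active = fluorescence slope after compound addition differing from the mean of all screened samples at 99.7% confidence, in either direction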;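 also: slope of fluorescence ratio to pre-addition baseline per second over 15 to 24 s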); conditions: thallium flux BTC fluorescence, at 10 µM, actives lie on both sides
# Alpha-2C adrenergic receptor (Homo sapiens), sequence (P18825 whole entry, looked up): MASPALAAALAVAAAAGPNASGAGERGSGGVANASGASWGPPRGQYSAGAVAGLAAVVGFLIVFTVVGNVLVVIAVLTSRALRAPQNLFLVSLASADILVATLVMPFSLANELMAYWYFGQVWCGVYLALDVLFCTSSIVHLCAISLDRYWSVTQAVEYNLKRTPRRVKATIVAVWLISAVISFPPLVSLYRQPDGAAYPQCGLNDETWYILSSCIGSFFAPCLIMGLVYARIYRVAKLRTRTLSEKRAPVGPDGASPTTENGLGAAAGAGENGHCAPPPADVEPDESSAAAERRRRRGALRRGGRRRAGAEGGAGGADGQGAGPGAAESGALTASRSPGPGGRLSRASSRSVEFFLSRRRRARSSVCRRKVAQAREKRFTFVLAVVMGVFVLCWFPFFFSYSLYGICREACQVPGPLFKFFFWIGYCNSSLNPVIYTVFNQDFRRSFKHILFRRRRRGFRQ
# [7] = blockers of RIG-like receptor reporter activation – cell-based, Sendai virus stimulus, luciferase, 10K MLSCN set, TLR/RLR signaling modifier project, primary screen (AID 602276;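 active = inhibition at or above 50% at 10 µM; inactive = inhibition below 50%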;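 also: firefly luciferase from ISG56 promoter only with Renilla not read in this screen; 0% = Sendai virus plus DMSO and 100% = medium plus DMSO without virus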); conditions: HEK293 RL24 IRF3 luciferase reporter, at 10 µM, stronger effect = higher value
# [8] = TLR3 IRF3 reporter activation blockers – cell-based, poly I:C stimulus, luciferase, 10K MLSCN set, primary screen (AID 602277;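 active = inhibition of the reporter signal at or above 50%; inactive = inhibition below 50%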); conditions: HEK293-TLR3 RL24 IRF3 luciferase reporter, at 10 µM, stronger effect = higher value
SMILES,cell count [1],inhibition [1],inhibition of aggregation [2],nuclei count [2] [%],inhibition [3],nuclei count [3] [%],fluorescence slope [4],NADPH fluorescence slope [5],slope [6],inhibition [7],inhibition [8]
CCOC(=O)c1ccc(S(=O)(=O)Nc2cc(C(C)(C)C)no2)cc1,551,-10.3% (inactive),5.8% (inactive),108,-194% (inactive),152,-0.612 (inactive),5.6e-06 (inactive),0.00811 (inactive),-7.27% (inactive),-2.9% (inactive)
Cc1nn(-c2ccc(F)cc2)c2sc(C(=O)O)cc12,354,4.7% (inactive),3.7% (inactive),86.9,-87.2% (inactive),117,-0.447 (inactive),-0.00011 (inactive),0.00627 (inactive),13.2% (inactive),24% (inactive)
CCOC(=O)N1CCC(N2CC34C=CC(O3)C(C(=O)O)C4C2=O)CC1 (stereo not drawn),811,4.4% (inactive),14.5% (inactive),106,-9.6% (inactive),114,-0.552 (inactive),2.3e-05 (inactive),0.00719 (inactive),4.63% (inactive),12.4% (inactive)
CCCC(C)c1nnc(NC(=O)C2CCCO2)s1 (stereo not drawn),575,0% (inactive),-11.3% (inactive),97.6,9.1% (inactive),103,-0.524 (inactive),-4e-05 (inactive),0.00609 (inactive),-3.58% (inactive),-11.9% (inactive)
O=C(NCc1cccs1)C1CCN(S(=O)(=O)c2cccs2)CC1,353,4.5% (inactive),0.9% (inactive),99.2,-13.4% (inactive),120,-0.619 (inactive),-1.4e-05 (inactive),0.00617 (inactive),7.22% (inactive),15% (inactive)
CC1CCN(C(=O)CSc2nc3c(cnn3-c3ccccc3)c(=O)[nH]2)CC1,472,2.3% (inactive),-5.6% (inactive),102,14.9% (inactive),79.5,-0.582 (inactive),-2.5e-05 (inactive),0.00596 (inactive),10.9% (inactive),28.1% (inactive)
COC(=O)c1cn(NC(=O)C2CCCO2)c(=O)c2ccccc12 (stereo not drawn),415,-2.5% (inactive),12.6% (inactive),103,-39.1% (inactive),89.7,-0.462 (inactive),-3.7e-05 (inactive),0.0068 (inactive),11.6% (inactive),20.9% (inactive)
Cc1cc2oc(=O)cc(C)c2c(=O)o1,411,-15.8% (inactive),-0.8% (inactive),105,-2.6% (inactive),115,-0.391 (inactive),3.6e-05 (inactive),0.00528 (inactive),-5.14% (inactive),-17.4% (inactive)
CCOC(=O)C1CSC(CC(=O)Nc2ccc(Cl)cc2)C(=O)N1 (stereo not drawn),704,3.9% (inactive),7.4% (inactive),103,-56.7% (inactive),132,-0.325 (inactive),-4.9e-05 (inactive),0.00513 (inactive),-5.63% (inactive),1.5% (inactive)
CN1CC=C2C(C#N)=C(N)C(C#N)(C#N)C(Cc3ccccc3)C2C1 (stereo not drawn),556,10% (inactive),0.5% (inactive),81.2,-7.7% (inactive),102,-0.507 (inactive),-2.1e-05 (inactive),0.0052 (inactive),4.84% (inactive),8.81% (inactive)
COc1ccccc1N(CC(=O)Nc1cccnc1)S(C)(=O)=O,623,9.2% (inactive),20.5% (inactive),92.6,58.2% (inactive),34.6,-0.408 (inactive),-6.4e-05 (inactive),0.00671 (inactive),7.85% (inactive),17.6% (inactive)
C=CCn1c(SC(C)C(=O)NC2(C#N)CCCCC2)nnc1-c1ccc(OC)cc1 (stereo not drawn),612,9.9% (inactive),6.2% (inactive),95,-154% (inactive),94,-0.594 (inactive),-3.3e-05 (inactive),0.00361 (inactive),22.5% (inactive),21.6% (inactive)
O=C(CCn1c(=S)[nH]c2cc3c(cc2c1=O)OCO3)N1CCN(C2CCCCC2)CC1,473,4.3% (inactive),4.1% (inactive),129,28.2% (inactive),85.3,-0.476 (inactive),-9.8e-07 (inactive),0.00668 (inactive),3.29% (inactive),33.1% (inactive)
c1ccc(-c2nnc(CSc3nncs3)o2)cc1,322,16.3% (inactive),-19% (inactive),110,-49.2% (inactive),106,-0.402 (inactive),-2e-05 (inactive),0.00275 (inactive),-21.1% (inactive),-78.9% (inactive)
COc1ccc(Br)cc1CNC(=O)C1CCCN(S(C)(=O)=O)C1 (stereo not drawn),949,-7.5% (inactive),-7.3% (inactive),114,-129% (inactive),113,-0.362 (inactive),-5.7e-05 (inactive),0.00566 (inactive),5.73% (inactive),33.6% (inactive)
O=C(c1cc2n(n1)C(C(F)(F)F)CC(c1ccc(Cl)cc1)N2)N1CCCC1 (stereo not drawn),259,-5.8% (inactive),-22.3% (inactive),112,-9.7% (inactive),102,-0.322 (inactive),4.7e-06 (inactive),0.00413 (inactive),14.3% (inactive),16.5% (inactive)
Cn1c(C(=O)N2CCN(C(=O)c3ccco3)CC2)cc2c(=O)n3ccccc3nc21,323,-3.3% (inactive),-13.8% (inactive),111,-116% (inactive),118,-0.00798 (active),7.5e-06 (inactive),0.00582 (inactive),10.9% (inactive),18% (inactive)
O=c1[nH]c(SCc2ccccc2Cl)nc2c1CCCC2,447,-14.3% (inactive),36.1% (inactive),77.2,-49.4% (inactive),111,-0.295 (inactive),-2.4e-06 (inactive),0.00421 (inactive),10.6% (inactive),4.88% (inactive)
Cn1cc(C(=O)c2ccc(F)cc2)cc1-c1nc2ccccc2n1C,357,-6.3% (inactive),23.1% (inactive),86.8,5.7% (inactive),83,-0.59 (inactive),-4.1e-05 (inactive),0.0041 (inactive),3.11% (inactive),-17.9% (inactive)
CCc1nn2c(N3CCOCC3)cc(C)nc2c1-c1ccc(F)cc1,716,-9.7% (inactive),-24.7% (inactive),101,-46.2% (inactive),114,-0.465 (inactive),-0.000126 (inactive),0.0049 (inactive),10.6% (inactive),18.4% (inactive)
COCC(C)NC(=O)NC(=O)c1ccc(Cl)cc1 (stereo not drawn),715,0.4% (inactive),10.2% (inactive),100,-67.6% (inactive),98.3,-0.476 (inactive),2.1e-05 (inactive),0.00585 (inactive),14.1% (inactive),12.5% (inactive)
Cn1nnnc1SCC(=O)NC1CCCCC1,228,3.4% (inactive),20% (inactive),84.3,-0.8% (inactive),79.2,-0.432 (inactive),4.4e-07 (inactive),0.00705 (inactive),5.19% (inactive),19.8% (inactive)
CCn1cc(SCC(=O)Nc2cc(C)on2)c2ccccc21,760,-15.1% (inactive),-0.1% (inactive),60.4,29.9% (inactive),86.4,-0.494 (inactive),-2.7e-05 (inactive),0.00702 (inactive),26.7% (inactive),25.1% (inactive)
CCCSc1nc2c(cnn2-c2ccc(C)cc2)c(=O)[nH]1,671,-5.8% (inactive),-5.9% (inactive),115,-17.4% (inactive),113,-0.545 (inactive),-5.2e-06 (inactive),0.0075 (inactive),-9.65% (inactive),10.6% (inactive)
NC(=O)c1cccc(S(=O)(=O)N2CCCCC2)c1,417,3% (inactive),15.9% (inactive),105,47.1% (inactive),87.4,-0.473 (inactive),-4.7e-05 (inactive),0.006 (inactive),4.76% (inactive),31.6% (inactive)
O=C(Nc1ccccc1C(=O)N1CCOCC1)C1CCC(=O)N1C1CCCC1 (stereo not drawn),229,14.7% (inactive),8.7% (inactive),79.1,-48.2% (inactive),110,-0.425 (inactive),-4.5e-05 (inactive),0.00481 (inactive),4.86% (inactive),7.23% (inactive)
COc1ccc2nc(N3CCC(C)CC3)c(C#N)cc2c1,380,7.3% (inactive),-10.6% (inactive),108,-59.3% (inactive),66.6,-0.587 (inactive),-9e-06 (inactive),0.00372 (inactive),-48.2% (inactive),-170% (inactive)
Cc1nc(CCNS(=O)(=O)c2cccs2)cs1,371,-4.4% (inactive),6.9% (inactive),108,-20.4% (inactive),102,-0.566 (inactive),2.6e-05 (inactive),0.00608 (inactive),-9.77% (inactive),-22.4% (inactive)
